{"source": "paper PMC7862700", "about": "“An all-to-all approach to the identification of sequence-specific readers for epigenetic DNA modifications on cytosine”", "test_in_all_cases": "DAPPL (digital affinity profiling via proximity ligation, sequencing); 10 mM Tris-HCl pH 7.5, 50 mM NaCl, 1 mM DTT, 4% glycerol, room temperature, 30 min; GST-TFs on glutathione beads, 16-mer random dsDNA library, 0.1% formaldehyde crosslink after washing; high values mean tight binding", "key": {"ELK1": {"molecular_target": "T1, ELK1 (Homo sapiens, UniProt P19419 1-428)", "T1 sequence": "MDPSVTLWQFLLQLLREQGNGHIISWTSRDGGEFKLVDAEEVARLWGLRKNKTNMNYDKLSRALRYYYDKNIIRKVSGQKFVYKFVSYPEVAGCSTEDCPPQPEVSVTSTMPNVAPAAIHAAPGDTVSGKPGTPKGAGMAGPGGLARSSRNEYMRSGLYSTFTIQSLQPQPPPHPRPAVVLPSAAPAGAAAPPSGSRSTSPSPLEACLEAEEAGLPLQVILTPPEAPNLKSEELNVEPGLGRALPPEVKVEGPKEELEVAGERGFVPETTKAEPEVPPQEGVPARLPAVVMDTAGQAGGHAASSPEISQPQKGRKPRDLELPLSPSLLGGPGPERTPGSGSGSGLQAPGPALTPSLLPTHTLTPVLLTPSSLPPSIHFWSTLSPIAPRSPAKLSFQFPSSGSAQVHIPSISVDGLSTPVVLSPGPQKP", "details": "protein: recombinant; tags: N-terminal GST; dsDNA, one strand shown", "method_in_brief": "(§1)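 Binding signal is each hexamer's read frequency for a factor divided by its frequency in the tag-only sample. The factors were GST-fused human transcription factors from yeast, captured on glutathione beads, DNA-barcoded and pooled with that sample. Pools were incubated with 200 nmole of a random double-stranded 16-mer DNA library in Tris/NaCl/DTT/glycerol buffer at room temperature for 30 min, then washed, crosslinked with 0.1% formaldehyde, proximity-ligated with BsaI/T4 ligase (1 h, 37 °C), PCR-amplified and sequenced on an Illumina NextSeq500.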"}, "GABPA": {"molecular_target": "T2, GABPA (Homo sapiens, UniProt Q06546 1-454)", "T2 sequence": "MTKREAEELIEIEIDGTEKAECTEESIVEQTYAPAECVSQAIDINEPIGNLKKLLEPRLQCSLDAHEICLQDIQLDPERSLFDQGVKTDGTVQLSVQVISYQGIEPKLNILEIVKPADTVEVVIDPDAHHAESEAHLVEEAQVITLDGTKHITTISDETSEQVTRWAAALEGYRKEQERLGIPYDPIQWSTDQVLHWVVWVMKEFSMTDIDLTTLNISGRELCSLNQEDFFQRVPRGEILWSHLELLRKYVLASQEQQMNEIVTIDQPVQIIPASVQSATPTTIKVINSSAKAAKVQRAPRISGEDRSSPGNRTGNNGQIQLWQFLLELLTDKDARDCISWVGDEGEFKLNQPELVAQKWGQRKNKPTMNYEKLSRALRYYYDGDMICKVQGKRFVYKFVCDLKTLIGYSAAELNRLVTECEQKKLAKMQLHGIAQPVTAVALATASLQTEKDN", "details": "protein: recombinant; tags: N-terminal GST; dsDNA, one strand shown", "method_in_brief": "as §1"}, "ELF1": {"molecular_target": "ELF1 (Homo sapiens, UniProt P32519 1-619)", "sequence (P32519 whole entry)": "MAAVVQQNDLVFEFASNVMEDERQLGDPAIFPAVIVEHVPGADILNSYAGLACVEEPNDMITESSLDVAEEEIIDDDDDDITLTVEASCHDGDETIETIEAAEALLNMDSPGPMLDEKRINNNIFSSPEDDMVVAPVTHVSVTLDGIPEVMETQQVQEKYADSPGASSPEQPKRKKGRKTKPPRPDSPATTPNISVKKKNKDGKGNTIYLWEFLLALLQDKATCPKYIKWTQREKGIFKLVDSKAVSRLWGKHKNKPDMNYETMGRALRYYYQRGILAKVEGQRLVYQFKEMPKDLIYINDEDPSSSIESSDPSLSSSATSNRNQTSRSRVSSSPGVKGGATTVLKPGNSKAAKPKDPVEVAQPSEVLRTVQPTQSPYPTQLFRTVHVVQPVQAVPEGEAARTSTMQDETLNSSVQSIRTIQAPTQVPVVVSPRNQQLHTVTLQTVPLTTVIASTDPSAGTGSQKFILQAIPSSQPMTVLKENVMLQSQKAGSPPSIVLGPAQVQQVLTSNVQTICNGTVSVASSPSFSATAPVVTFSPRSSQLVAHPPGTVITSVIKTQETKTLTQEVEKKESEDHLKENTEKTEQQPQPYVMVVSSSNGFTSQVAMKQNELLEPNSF", "details": "protein: recombinant; tags: N-terminal GST; dsDNA, one strand shown", "method_in_brief": "as §1"}, "EHF": {"molecular_target": "T3, EHF (Homo sapiens, UniProt Q9NZC4 1-300)", "T3 sequence": "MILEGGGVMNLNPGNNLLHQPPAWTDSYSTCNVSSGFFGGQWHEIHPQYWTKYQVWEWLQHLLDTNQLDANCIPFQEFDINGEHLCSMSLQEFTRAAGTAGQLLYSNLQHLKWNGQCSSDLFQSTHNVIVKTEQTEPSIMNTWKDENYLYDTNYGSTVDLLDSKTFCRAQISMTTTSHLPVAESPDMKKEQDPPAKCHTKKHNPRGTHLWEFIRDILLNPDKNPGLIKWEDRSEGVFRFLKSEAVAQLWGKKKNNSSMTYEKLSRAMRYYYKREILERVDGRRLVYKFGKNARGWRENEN", "details": "protein: recombinant; tags: N-terminal GST; dsDNA, one strand shown", "method_in_brief": "as §1"}, "FEV": {"molecular_target": "T4, FEV (Homo sapiens, UniProt Q99581 1-238)", "T4 sequence": "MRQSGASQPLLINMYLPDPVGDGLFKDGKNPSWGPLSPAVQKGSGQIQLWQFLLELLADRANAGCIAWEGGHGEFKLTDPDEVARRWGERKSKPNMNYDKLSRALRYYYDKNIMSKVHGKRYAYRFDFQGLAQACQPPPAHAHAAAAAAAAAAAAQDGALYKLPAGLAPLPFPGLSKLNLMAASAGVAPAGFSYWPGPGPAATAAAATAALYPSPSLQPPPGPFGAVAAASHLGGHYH", "details": "protein: recombinant; tags: N-terminal GST; dsDNA, one strand shown", "method_in_brief": "as §1"}, "HSF1": {"molecular_target": "HSF1 (Homo sapiens, UniProt Q00613 1-529)", "sequence (Q00613 whole entry)": "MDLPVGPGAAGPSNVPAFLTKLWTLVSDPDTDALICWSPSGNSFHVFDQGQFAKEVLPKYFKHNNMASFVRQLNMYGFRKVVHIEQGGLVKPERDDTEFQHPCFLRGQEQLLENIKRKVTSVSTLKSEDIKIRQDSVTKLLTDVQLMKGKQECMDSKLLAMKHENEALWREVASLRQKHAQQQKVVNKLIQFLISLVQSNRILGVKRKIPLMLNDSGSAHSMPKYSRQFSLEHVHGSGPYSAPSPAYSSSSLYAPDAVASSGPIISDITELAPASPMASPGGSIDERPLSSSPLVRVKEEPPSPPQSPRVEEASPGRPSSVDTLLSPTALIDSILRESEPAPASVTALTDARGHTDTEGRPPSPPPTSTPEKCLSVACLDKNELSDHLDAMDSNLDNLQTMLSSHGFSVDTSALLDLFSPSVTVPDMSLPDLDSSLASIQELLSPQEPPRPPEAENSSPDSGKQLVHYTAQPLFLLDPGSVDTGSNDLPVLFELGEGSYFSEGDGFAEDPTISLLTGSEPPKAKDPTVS", "details": "protein: recombinant; tags: N-terminal GST; chain copies: 3; dsDNA, one strand shown", "method_in_brief": "as §1"}, "SPIC": {"molecular_target": "T5, SPIC (Homo sapiens, UniProt Q8N5J4 1-248)", "T5 sequence": "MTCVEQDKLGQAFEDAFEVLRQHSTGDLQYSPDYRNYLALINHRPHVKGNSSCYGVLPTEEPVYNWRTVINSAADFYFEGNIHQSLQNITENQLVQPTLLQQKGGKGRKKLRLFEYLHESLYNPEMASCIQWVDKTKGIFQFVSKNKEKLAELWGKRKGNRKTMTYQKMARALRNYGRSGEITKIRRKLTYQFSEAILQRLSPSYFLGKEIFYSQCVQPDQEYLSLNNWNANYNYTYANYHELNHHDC", "details": "protein: recombinant; tags: N-terminal GST; dsDNA, one strand shown", "method_in_brief": "as §1"}, "ELF4": {"molecular_target": "ELF4 (Homo sapiens, UniProt Q99607 1-663)", "sequence (Q99607 whole entry)": "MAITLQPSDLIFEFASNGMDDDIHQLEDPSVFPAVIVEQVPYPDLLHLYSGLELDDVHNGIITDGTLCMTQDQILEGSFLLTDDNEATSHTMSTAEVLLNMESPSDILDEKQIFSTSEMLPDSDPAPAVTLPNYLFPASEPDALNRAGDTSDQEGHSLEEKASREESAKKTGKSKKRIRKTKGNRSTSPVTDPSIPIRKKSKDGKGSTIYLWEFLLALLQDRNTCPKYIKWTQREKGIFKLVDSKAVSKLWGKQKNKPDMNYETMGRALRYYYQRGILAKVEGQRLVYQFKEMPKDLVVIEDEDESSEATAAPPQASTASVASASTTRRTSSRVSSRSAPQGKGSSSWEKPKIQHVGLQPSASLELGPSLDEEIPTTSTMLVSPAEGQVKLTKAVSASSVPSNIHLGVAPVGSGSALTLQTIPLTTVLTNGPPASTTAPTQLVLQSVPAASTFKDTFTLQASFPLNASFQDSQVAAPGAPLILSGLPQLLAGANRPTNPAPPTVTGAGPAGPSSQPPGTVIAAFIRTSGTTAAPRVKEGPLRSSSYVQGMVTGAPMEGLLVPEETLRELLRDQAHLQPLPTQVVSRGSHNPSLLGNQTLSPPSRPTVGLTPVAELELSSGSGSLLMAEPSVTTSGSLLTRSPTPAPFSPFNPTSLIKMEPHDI", "details": "protein: recombinant; tags: N-terminal GST; dsDNA, one strand shown", "method_in_brief": "as §1"}, "ETV2": {"molecular_target": "T6, ETV2 (Homo sapiens, UniProt O00321 1-342)", "T6 sequence": "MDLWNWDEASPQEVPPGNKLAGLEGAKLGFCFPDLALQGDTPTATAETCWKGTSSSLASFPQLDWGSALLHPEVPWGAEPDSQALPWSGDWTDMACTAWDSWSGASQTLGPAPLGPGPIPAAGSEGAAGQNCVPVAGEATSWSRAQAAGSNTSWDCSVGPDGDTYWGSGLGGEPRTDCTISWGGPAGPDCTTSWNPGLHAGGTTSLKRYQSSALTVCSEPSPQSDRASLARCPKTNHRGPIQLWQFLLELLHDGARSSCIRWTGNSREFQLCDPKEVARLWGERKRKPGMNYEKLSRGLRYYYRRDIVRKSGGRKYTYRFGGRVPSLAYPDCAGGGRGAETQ", "details": "protein: recombinant; tags: N-terminal GST; dsDNA, one strand shown", "method_in_brief": "as §1"}, "ELF3": {"molecular_target": "T7, ELF3 (Homo sapiens, UniProt P78545 1-371)", "T7 sequence": "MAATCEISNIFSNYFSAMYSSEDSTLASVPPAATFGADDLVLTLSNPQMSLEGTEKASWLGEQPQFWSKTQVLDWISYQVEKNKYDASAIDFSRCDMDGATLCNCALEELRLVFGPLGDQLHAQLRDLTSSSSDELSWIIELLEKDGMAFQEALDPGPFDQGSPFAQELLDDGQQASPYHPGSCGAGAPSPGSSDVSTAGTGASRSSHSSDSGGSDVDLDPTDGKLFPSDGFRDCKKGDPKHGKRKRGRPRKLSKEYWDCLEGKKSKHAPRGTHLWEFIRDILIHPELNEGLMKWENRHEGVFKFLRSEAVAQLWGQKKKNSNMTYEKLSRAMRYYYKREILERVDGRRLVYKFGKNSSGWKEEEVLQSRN", "details": "protein: recombinant; tags: N-terminal GST; dsDNA, one strand shown", "method_in_brief": "as §1"}, "ETV1": {"molecular_target": "ETV1 (Homo sapiens, UniProt P50549 1-477)", "sequence (P50549 whole entry)": "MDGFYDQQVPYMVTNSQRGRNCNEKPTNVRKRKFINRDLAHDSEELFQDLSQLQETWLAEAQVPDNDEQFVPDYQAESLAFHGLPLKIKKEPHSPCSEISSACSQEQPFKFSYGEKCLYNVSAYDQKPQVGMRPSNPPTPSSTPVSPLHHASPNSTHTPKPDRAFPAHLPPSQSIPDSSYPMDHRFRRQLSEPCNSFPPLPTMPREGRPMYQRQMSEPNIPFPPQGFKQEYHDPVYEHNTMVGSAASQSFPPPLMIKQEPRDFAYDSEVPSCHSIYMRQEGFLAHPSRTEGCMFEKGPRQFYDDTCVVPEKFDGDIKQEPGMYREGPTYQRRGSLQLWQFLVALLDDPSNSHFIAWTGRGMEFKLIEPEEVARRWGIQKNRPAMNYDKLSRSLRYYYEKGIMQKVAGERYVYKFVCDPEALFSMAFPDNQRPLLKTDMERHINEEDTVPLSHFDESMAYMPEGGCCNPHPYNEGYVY", "details": "protein: recombinant; tags: N-terminal GST; dsDNA, one strand shown", "method_in_brief": "as §1"}, "ETV3": {"molecular_target": "T8, ETV3 (Homo sapiens, UniProt P41162-2 1-143)", "T8 sequence": "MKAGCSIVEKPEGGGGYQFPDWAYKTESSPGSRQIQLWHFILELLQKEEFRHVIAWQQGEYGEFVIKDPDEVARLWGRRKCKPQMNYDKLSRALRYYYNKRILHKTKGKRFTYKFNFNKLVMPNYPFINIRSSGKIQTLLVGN", "details": "protein: recombinant; tags: N-terminal GST; dsDNA, one strand shown", "method_in_brief": "as §1"}}, "data": [{"sequence": "CAGACT", "values": [{"measurement": "binding signal", "setting": "ELK1", "result": "1.01 fold enrichment (6-mer frequency, TF over GST control)"}, {"measurement": "binding signal", "setting": "GABPA", "result": "1.06 fold enrichment (6-mer frequency, TF over GST control)"}, {"measurement": "binding signal", "setting": "ELF1", "result": "1.02 fold enrichment (6-mer frequency, TF over GST control)"}, {"measurement": "binding signal", "setting": "EHF", "result": "1.05 fold enrichment (6-mer frequency, TF over GST control)"}, {"measurement": "binding signal", "setting": "FEV", "result": "1 fold enrichment (6-mer frequency, TF over GST control)"}, {"measurement": "binding signal", "setting": "HSF1", "result": "1.06 fold enrichment (6-mer frequency, TF over GST control)"}, {"measurement": "binding signal", "setting": "SPIC", "result": "1.05 fold enrichment (6-mer frequency, TF over GST control)"}, {"measurement": "binding signal", "setting": "ELF4", "result": "1.07 fold enrichment (6-mer frequency, TF over GST control)"}, {"measurement": "binding signal", "setting": "ETV2", "result": "1.04 fold enrichment (6-mer frequency, TF over GST control)"}, {"measurement": "binding signal", "setting": "ELF3", "result": "1.04 fold enrichment (6-mer frequency, TF over GST control)"}, {"measurement": "binding signal", "setting": "ETV1", "result": "1.05 fold enrichment (6-mer frequency, TF over GST control)"}, {"measurement": "binding signal", "setting": "ETV3", "result": "1.01 fold enrichment (6-mer frequency, TF over GST control)"}]}]}
